# ChEMBL document CHEMBL3988442, “University of Dundee, Small-Polar-MMV Screening Library” (2021)
# Screen size: about 48,000 compounds; about 13,000 (27%) showed an effect of 50% or more. The list shows a part of the results.
# Tested on: Wolbachia pipientis
# Test: Anti-Wolbachia Cell-Based Screen
# Type: functional
# Set-up: scale not given: in the data most compounds retested in dose-response had high values
# Settings: 5 µM
row,SMILES,Percent Effect [%]
1,COC1CCN(C(=O)C2CC(=O)N(c3ccccc3Br)C2)CC1 (stereo unspecified),-10.75
2,CCc1nc(CN2CCCN(C(=O)COCC3CC3)CC2)cs1,-1.235
3,CCO[C@H]1CN(CC2CCOCC2)[C@@H]2CCCO[C@H]12.O=C(O)C(F)(F)F,93.44
4,CCCOc1ccccc1CCCNc1ncnc2oc(C)nc12,-6.613
5,Cc1cc(C(=O)N2CCC3(CC2)C(=O)N(C)CCN3CC(C)C)c(C)o1.O=C(O)C(F)(F)F,105.2
6,O=C(CNc1ccc(F)cc1OCC(F)(F)F)NCC(F)(F)F,-7.353
7,COCCc1noc(CNCC2CCCN2c2cccnn2)n1 (stereo unspecified),10.85
8,CCSC(C)c1nc(-c2ccc(C)nn2)no1 (stereo unspecified),3.709
9,Cc1nc(CN2CCCC2c2noc(C(C)C)n2)oc1C (stereo unspecified),98.12
10,O=C(N1CCOCC1)[C@@]12CCO[C@@H]1CCN(Cc1ccccc1F)C2.O=C(O)C(F)(F)F,14.16
11,c1cnc(-c2nc(CN3CCOC(Cn4cncn4)C3)cs2)nc1 (stereo unspecified),0
12,CCCNC(=O)c1nc2c(o1)CN(C(C)=O)C2,21.64
13,CN(Cc1cccnc1)C1CC2(CCN(C(=O)c3ccnnc3)CC2)C1,9.482
14,CCOC(C)c1noc(CN2CCCNCC2)n1 (stereo unspecified),2.297
15,O=S(=O)(CCc1ccccc1)Cc1nc(C2CC2)no1,20.48
16,c1cc(CN2CCCCC2c2ccc(Nc3cnccn3)nc2)ccn1 (stereo unspecified),159
17,CCCn1cnc(S(=O)(=O)Nc2cccnc2-n2cccn2)c1,0.1975
18,Cc1ccc(C(=O)N2CCc3ncccc3C2)cc1N1CCNC1=O,0.3953
19,CCC(CNC1CCN(C(C)=O)CC1)Oc1ccccc1Cl (stereo unspecified),3.786
20,Cc1[nH]c2c(F)cccc2c1CC(=O)NCc1csc(N(C)C)n1,-5.819
21,CCC(=O)c1ccc(OCC(=O)NC(C)c2nnn[nH]2)cc1 (stereo unspecified),-5.336
22,O=C(N[C@@H]1CN(CCc2ccc(F)cc2)C[C@H]1O)c1cscn1,115.2
23,O=C(CC1CN(Cc2ccccc2)CCO1)Nc1ccccc1F (stereo unspecified),-6.692
24,Cn1ccnc1C(=O)NCc1cnc2n1CCN(CC1CC1)CC2.O=C(O)C(F)(F)F.O=C(O)C(F)(F)F,88.03
25,Cc1ccc(C(C(=O)NCCc2nc(C)cc(=O)[nH]2)N(C)C)cc1 (stereo unspecified),-13.39
26,Cc1ccc(S(=O)(=O)N(C)c2ccsc2C(=O)NCC(C)C)cc1,110.5

row,SMILES,Percent Effect [%]
1,Cc1nc(CN2CCC3(CC2)C(=O)N(C)CCN3C)cs1.O=C(O)C(F)(F)F.O=C(O)C(F)(F)F.O=C(O)C(F)(F)F,99.41
2,N#Cc1cc(F)c(NCCc2ccc(F)cc2)c(F)c1,-6.207
3,O=c1ccc(-n2ccnc2)nn1CCNS(=O)(=O)c1ccc(Br)cc1,-0.5803
4,COc1ccc(C2CCCN2S(=O)(=O)c2cc(F)ccc2F)cc1 (stereo unspecified),118.1
5,CCN(CC)Cc1cc(C(=O)N2CCC3(CC2)NCCNC3=O)c(C)o1,-9.012
6,CN1CCOC(CNC(=O)CCCOc2ccccc2F)C1 (stereo unspecified),-10.92
7,Cc1ncsc1C(=O)NCCOc1ncc(Cl)cc1Cl,21.09
8,Cl.Oc1cc(C2CCNCC2)nc(-c2ccsc2)n1,186.4
9,O=C(NCC1CCCO1)c1nc2c(s1)CCCN2C(=O)C1CC1 (stereo unspecified),108.2
10,CCCc1nnc(N2CCN(c3cccc(OC)c3)C(=O)C2)o1,11.57
11,CCNc1ncc(C(=O)NCC2OCCc3ccccc32)cn1 (stereo unspecified),-9.42
12,CC(CNCc1ccncc1)Oc1ccccn1.Cl (stereo unspecified),14.12
13,CCN1CCN2CCCN(S(=O)(=O)c3ccc(C)cc3C)C2C1=O (stereo unspecified),0.9872
14,COC(=O)c1oc(CNC(C)(C)CO)cc1C,5.82
15,O=C(CC1CC1)N1CCC2(CC1)CN(c1cccnc1)C(=O)CO2.O=C(O)C(F)(F)F,86.93
16,Cc1cc(C)n(-c2ccc(N3CCC4(CC3)OCCO4)nc2)n1,6.34
17,CCNC(=O)N1CCC(c2ccccc2)C1 (stereo unspecified),124.1
18,CN(C)S(=O)(=O)N1CC[C@]2(C[C@@H](OCC3CC3)CO2)C1,9.447
19,CCc1nc(C)c([C@H]2CN(C)C[C@@H]2C(=O)NC(C)(C)c2ccccc2)[nH]1,-16
20,Cc1cccc(C(=O)N2CCC(Cc3cnc4[nH]ccc4c3)CC2)n1,-6.998
21,O=C(c1cccc2c1OCCO2)N1CCCC(n2ccnc2)C1 (stereo unspecified),-8.704
22,CN(C)C(=O)C1(CCCc2ccccn2)CCN1Cc1nccn1C (stereo unspecified),105.4
23,O=C(NCC1CCOC1)Nc1ccc(OCC(F)(F)F)nc1 (stereo unspecified),-13.99
24,CN(C)CCN1CCC2(CCCN(C(=O)C3CCC3)C2)CC1.O=C(O)C(F)(F)F.O=C(O)C(F)(F)F,-7.862
25,Cc1csc(NC(=O)CN2CCC(c3ccnn3CCO)CC2)n1,-8.035
26,CCNC(=O)CCC(=O)NC1(c2cccc(Br)c2)CC1,-12.14

row,SMILES,Percent Effect [%]
1,Cc1noc(C)c1CNS(=O)(=O)N(C)Cc1ccc(Cl)cc1,-11.55
2,CCC(=O)N1CCC2(C=C(C(=O)N3CCCC3)c3ccccc32)CC1,109
3,COc1ccc(N2CCC(NC(=O)c3ccc(C#N)cc3)CC2)cc1,89.14
4,CC(C)[C@H]1CN(Cc2c[nH]cn2)C[C@@H]1NC(=O)CC1CCC1,-5.041
5,O[C@@H]1CN(Cc2ccncc2)C[C@H]1Oc1ccccc1,125.9
6,CNC(=O)C1CC(=O)N(c2cccc(F)c2)C1 (stereo unspecified),-1.566
7,CCc1cnc(CN(C)C(C)C(=O)N2CCc3ccccc3C2)s1 (stereo unspecified),-7.357
8,CCn1cc(NC(=O)NCC(c2cccc(F)c2)N(C)C)cn1 (stereo unspecified),0.3988
9,O=C(CNC(Cn1cccn1)c1ccccc1)Nc1cnccn1 (stereo unspecified),104.7
10,CC(C)COCC(NC(=O)Cc1ccn[nH]1)c1ccco1 (stereo unspecified),-5.318
11,COc1ncccc1CNCc1c(C)nn(C)c1N1CCOCC1,134
12,CN(C)CCCN1CC2(CCN(C3CCCOC3)CC2)OC1=O (stereo unspecified),-5.756
13,COCCn1cnc2ccc(NC(=O)c3c(C)noc3C)cc2c1=O,114.6
14,COc1nccnc1N1CCN(Cc2ccc3c(c2)OCO3)C(=O)C1,-4.11
15,COCCNc1nc2c(c(NCC3CCOC3)n1)CCNCC2 (stereo unspecified),0.8355
16,CC(C)Oc1ccc(CN2CCCC(N3CCCC3)C2)cc1CO (stereo unspecified),-11.2
17,CC(NCc1nnc2n1CCCC2)c1nc(Cc2ccccc2)no1 (stereo unspecified),8.593
18,CCCc1cc(NC2CCN(Cc3ccccn3)CC2)n2nccc2n1,4.154
19,CN(C)C(=O)CN1CCC2(COCc3cnc(-c4cccnc4)nc32)C1.O=C(O)C(F)(F)F.O=C(O)C(F)(F)F (stereo unspecified),108.5
20,CNC(=O)[C@@H]1[C@@H](c2ccccc2)CN2CCN(Cc3cc(C)no3)C[C@H]12,101.2
21,CCOCC(=O)N1Cc2[nH]nc(COCC3CC3)c2C1.O=C(O)C(F)(F)F,-0.4061
22,COCC(=O)NCCc1ccc(Cl)s1,-5.141
23,Cc1ccc(CN2CCOC3(CCCN(C(=O)c4ccco4)C3)C2)s1.O=C(O)C(F)(F)F (stereo unspecified),12.79
24,CCS(=O)(=O)N(C)C(=O)c1cc(C)n(-c2cccc(OC)c2)c1C,-13.82
25,CN1C[C@@H](N)C[C@H]1c1nc(-c2ccc3c(c2)OCO3)no1,-7.718
26,CN(CCCc1cnn(C)c1)C(=O)C1CCOC1 (stereo unspecified),-24.42

row,SMILES,Percent Effect [%]
1,Cc1nc(N2CCOCC2)nc2c1CCN(C(=O)NC1CCCC1)CC2,25.82
2,COc1ccc(C)cc1CN1CCN(Cc2nccn2C)C(C)C1 (stereo unspecified),-12.47
3,O=S(=O)(NCCCN1CCCC1)c1cc(F)cc(F)c1,-0.6955
4,CN1CC2(CCCN(C(=O)c3cnc4ccc(F)cc4c3O)C2)OC1=O (stereo unspecified),-10.25
5,Cc1ccc(S(=O)(=O)Cc2nsc(N(C)C)n2)c(C)c1,-1.61
6,COc1ccc(Cc2cccc(C3CCN(C)CC3)n2)cc1,-4.713
7,Cc1ccc(NS(=O)(=O)c2cccc(C#N)c2)c(CN(C)C)c1,5.777
8,O=C(c1ccc[nH]1)N1C[C@H](OCc2ccccn2)[C@H]2COC[C@H]21,111.2
9,Cn1cc(N)c(-c2nnc3n2CCCC3)n1,140.1
10,CC(=O)N1CCC(N2CC[C@H](c3nc4cc(F)ccc4o3)C2)CC1,-6.986
11,CCC(CNC(=O)C1CC1)(OC)c1ccccc1 (stereo unspecified),-6.712
12,Cn1cc(-c2nc(CN3CCOC(Cn4cncn4)C3)cs2)cn1 (stereo unspecified),113.5
13,COc1ccc(CNC(=O)NCCc2nc(C)c(C)s2)cn1,-8.722
14,CC(C)c1nc(C2CCCN(c3nccc(C(F)(F)F)n3)C2)no1 (stereo unspecified),4.176
15,Cc1cccc(C)c1OCCNC(=O)NC(C)c1nncn1C (stereo unspecified),5.116
16,CO[C@@H]1CCN(C(=O)Cc2ccc(F)cc2)[C@@H]1Cc1cccnc1.O=C(O)C(F)(F)F,111.8
17,Cc1cccc(C(=O)NCc2ccc(N3CCCCC3)nc2)n1,-4.595
18,COc1ccnc(NCC2CN(C3CC3)CCO2)n1 (stereo unspecified),0.4171
19,Cc1nc(N2CCN(C)CC2)ncc1C(=O)N1CC(C)(C)C(C)(O)C1 (stereo unspecified),-4.468
20,Cc1ccc(C(=O)N2CCCC(Nc3ccc(F)cc3)C2)cc1 (stereo unspecified),-37.46
21,COc1cc(C(C)=O)ccc1OCC(=O)c1cccn1C,70.23
22,CCc1sc(C(=O)Nc2cnn(CC(N)=O)c2)cc1C,-1.226
23,Cn1cc(N2CCC(Nc3ccc4nccnc4n3)C2=O)cn1 (stereo unspecified),-8.237
